# The list is not random: actives were taken first. Their share in the collection is about 12%.
# Sm TGR inh – inhibitors of Schistosoma mansoni thioredoxin glutathione reductase; 360,000 compounds, 3% hits; purified TGR, DTNB reduction, TNB absorbance 405 nm; Q962Y6; Potency, µM (titrated, usually from 114 µM), inactives show at the top dose activity change, negative = inhibition, hits mostly inhibitors; note: % is set by controls: 0 for no effect and ±100 for the full control effect; nearly all actives have a fitted effect of over 60% in size
#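 First, TGR (20 nM dispensed) and NADPH were mixed with compound. Second, a 15 min room-temperature incubation followed. Third, further NADPH and then DTNB were added to start the reaction. Finally, TNB absorbance was monitored kinetically.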
# SARS PLpro yeast – SARS-CoV PLP inhibition in yeast | S. cerevisiae expressing SARS-CoV PLpro, growth rescue | Potency, µM (highest dose often 32.9 µM), inactives show at the highest dose activity, positive = growth rescue, hits mostly activators | 330,000 compounds, 0.19% hits; calls by dose curve; note: 0% is about no effect; nearly all actives have a fitted effect of over 55% in size
# Pf growth 48h – inhibits P. falciparum growth in the first generation, 48 h; P. falciparum luciferase growth in erythrocytes, 48 h; Potency, µM (highest dose often 28.7 µM), for the others: at the highest dose activity change, negative = inhibition, hits mostly inhibitors; 310,000 compounds, 5.9% hits; note: % is set by controls: 0 for no effect and ±100 for the full control effect
#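 In quantitative HTS format, infected erythrocytes bearing luciferase-reporter parasites were treated for a single generation at 37 C. Luminescence after adding detection reagent served as the growth measure.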
# Pf growth 96h – P. falciparum growth inhibition at 96 hours; 320,000 compounds, 6.9% hits; P. falciparum luciferase reporter growth, 96 h; Potency, µM (series often up to 28.7 µM), without a hit: at the highest dose activity change, negative = inhibition, hits mostly inhibitors; note: % is set by controls: 0 for no effect and ±100 for the full control effect
#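 Plates of compound plus infected erythrocytes (2% hematocrit, 0.05% parasitemia final) incubate 96 hours, 37 C, 5% CO2. Detection reagent added; reduced luminescence from the parasites' luciferase reporter flags inhibition.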
# Numbers without * were called inactive; ? = inconclusive; / = no result given. Unless noted, calls come from the whole dose curve; as a rule, active = well fitted curve in the direction sought with a large enough effect; inconclusive = small, poorly fitted or top-dose-only effect, or another doubt; inactive = no such curve, though single readings can be large; an effect the other way counts as inactive or inconclusive. Potency is the fitted concentration of half-maximal effect.
SMILES,Sm TGR inh,SARS PLpro yeast,Pf growth 48h,Pf growth 96h
CC(=O)Nc1ccc(C(=O)COC(=O)CCS(=O)(=O)c2ccccc2)cc1,-16.0%,1.5%,23.2%,5.5%
CCOC(=O)C1CCCN(C(=O)c2ccccc2NC(C)=O)C1 (centres undefined),-1.0%,-4.1%,-2.6%,/
COc1ccccc1CN(C)C(=O)c1ccccc1Sc1ccccc1C#N,0.0%,2.7%,14.0%,?
O=C(NCc1ccccc1Cl)[C@@H]1CCCN1S(=O)(=O)c1ccc(Cl)cc1,/,10.4%,/,/
Cc1cc(Br)ccc1NC(=O)CN1C(=O)C2CC=CCC2C1=O (centres undefined),12.6µM*,-2.6%,?,?
COc1ccc(C(CC(=O)N2CCOCC2)c2c(O)cc(OC)cc2OC)cc1 (centres undefined),-24.0%,-1.7%,38.6%,67.8%
CCC(C)N1CCC(Oc2ccc(C(=O)NCc3ccccn3)cc2)CC1 (centres undefined),-10.4%,8.6%,-9.5%,10.4µM*
O=C(NCC(=O)N(Cc1ccc(F)cc1)C(C(=O)NC1CCCC1)c1ccco1)c1ccco1 (centres undefined),-24.6%,1.2%,-22.0%,/
CCCc1nnc(NC(=O)Cc2coc3ccc(C(C)C)cc23)s1,-4.0%,/,/,/
COCCN(C(=O)COC(=O)c1ccccc1Nc1ccccc1)c1c(N)n(Cc2ccccc2)c(=O)[nH]c1=O,2.9%,-2.8%,?,9.28µM*
CCOC(=O)c1cc(C#N)c(=S)[nH]c1C,1.2%,3.3%,26.1%,35.1%
COc1cccc(NC(=O)Cn2cc(C(=O)c3ccc(C)cc3)c(=O)c3cc(OC)ccc32)c1,-5.7%,-11.3%,?,?
Cc1ccc2c(c1)S/C(=C\c1cccc[n+]1C)N2CCO,0.2%,-1.7%,3.29µM*,-8.7%
COC(=O)[C@@]12CCCCN1[C@H](c1ccc(-c3ccc4c(c3)OCO4)c(OC)c1)[C@@H]1C(=O)N(C)C(=O)[C@@H]12,-14.3%,1.6%,5.22µM*,13.1µM*
O=C(Cc1csc(NC(=O)c2ccc(F)cc2)n1)NO,-0.6%,0.8%,?,8.28µM*
CC(SC#N)C(=O)C12CC3CC(CC(C3)C1)C2 (centres undefined),-15.5%,-10.6%,13.1µM*,30.1%
CCCCN=C1NN=C(c2cc3ccccc3o2)CS1,-3.4%,8.6%,?,13.1µM*
COc1ccc(NC(=O)[C@@H]2[C@@H]3C(=O)N(C4CCCCC4)C(=O)[C@@H]3C3c4ccccc4C=CN32)cc1 (some centres undefined),2.5%,-4.2%,7.38µM*,14.7µM*
Clc1ccc(C(c2nnnn2CCc2ccccc2)N2CCSCC2)cc1 (centres undefined),-1.5%,-2.2%,?,79.5%
Cc1ccc(SCC(=O)OC(C)C(=O)NCc2ccccc2)cc1C (centres undefined),2.6%,-0.8%,0.4%,10.8%
CNS(=O)(=O)c1cc(-c2nnc(Nc3ccc(NC(C)=O)cc3)c3ccccc23)ccc1C,-4.5%,0.2%,10.4µM*,?
O=C(CCNC(=O)N1CC(=O)Nc2ccccc21)Nc1cccc(Cl)c1,-4.0%,-6.6%,0.2%,?
CCC12C(=O)C(CC)(C(c3ccccc3)=C1c1ccccc1)[C@@H]1C(=O)N(c3ccccc3)C(=O)C12 (some centres undefined),-0.7%,-20.9%,2.08µM*,?
Cc1ccccc1N=Nc1c(O)n(C)c2ccccc12,35.5µM*,-11.0%,17.3%,183.1%
Cn1nc(C(F)(F)F)c2cc(C(=O)O)sc21,-0.4%,3.7%,-2.7%,-19.8%
SMILES,Sm TGR inh,SARS PLpro yeast,Pf growth 48h,Pf growth 96h
CCOc1ccc(N2C(=O)CC(Sc3nccc(C)n3)C2=O)cc1 (centres undefined),-30.2%,-12.8%,-7.0%,?
O=C(COc1ccc(C(=O)NCCN2CCOCC2)cc1)Nc1cccc(C(F)(F)F)c1,-1.8%,0.0%,-19.4%,?
Cc1cc(CN2CCN(CC(=O)Nc3cc(Cl)ccc3-n3cncn3)CC2)no1,-13.3%,1.1%,2.08µM*,2.08µM*
CCCCCCN1C=CC(=C/C=C(\C#N)C(=O)OCC)C=C1,6.9%,-1.6%,10.4µM*,13.1µM*
Cc1cc(C)cc(N(CC(=O)Nc2ccc(C(F)(F)F)cc2)S(=O)(=O)c2c(C)[nH]c(=O)[nH]c2=O)c1,-2.6%,1.6%,14.7µM*,5.6%
COc1ccc(C)cc1NC(=O)c1nnn(Cc2cccc(Br)c2)c1N,7.4%,/,/,/
CC(CCc1ccccc1)NC(=O)N1CCOCC1 (centres undefined),-6.5%,4.6%,-6.5%,10.4µM*
Cc1ccc2c(c1)-n1c(nc3ccc(C)cc3c1=O)C(Cc1ccc(O)cc1)NC2=O (centres undefined),/,6.7%,/,/
NNc1nc2sc3c(c2c(=O)n1C1CCCCC1)CCN(Cc1ccccc1)C3,-0.6%,-0.7%,?,1.17µM*
CC(=O)Nc1ccc(S(=O)(=O)NCc2ccc3[nH]c(C)cc3c2)cc1,?,0.4%,-1.7%,-4.3%
